The nature of assay [1]: Quantitative high throughput screen for delayed death inhibitors of the malarial parasite plastid, 96 hour incubation (AID 488745). Further: nearly all actives have a fitted effect of over 70% in size. Further: potency means the concentration at half of the fitted maximal effect. The method in brief: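 Decreased firefly luciferase luminescence indicates inhibited growth of reporter-integrated P. falciparum after two generations (96 h, 37 C, 5% CO2). Infected erythrocytes at 0.1% parasitemia, 2% hematocrit, in Albumax-supplemented RPMI 1640.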

Assay [2] can be described thus: Quantitative high throughput screen for delayed death inhibitors of the malarial parasite plastid, 48 hour incubation (AID 488752). Further: nearly all actives have a fitted effect of over 65% in size. Further: potency means the concentration at half of the fitted maximal effect. The method in brief:
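One-generation (48 h) growth assay: a decrease in luciferase signal from an integrated reporter in P. falciparum-infected red cells (0.1% parasitemia, 2% hematocrit) after compound exposure at 37 C indicates parasite inhibition.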

Assay [3] addresses Thioredoxin reductase 1, cytoplasmic (Rattus norvegicus) (UniProt O89049). Kind of assay: qHTS Assay for Substrates of Mammalian Selenoprotein Thioredoxin Reductase 1 (TrxR1) (AID 488772).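 Further: series mostly up to about 57 µM; 0% is about no effect; a drop in NADPH fluorescence below the no-compound background marks a TrxR1 substrate.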 A digest of the protocol:
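In this dual-purpose format, potential substrates are identified from the first fluorescence read after selenite addition, not from the 8-minute delta. Rat enzyme is preincubated with NADPH and then with compound at ~22 deg C.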
Background: qHTS replaces the single test concentration by a dilution series.

The target is the same in assay [4]. The assay is described as follows: qHTS Assay for Inhibitors of Mammalian Selenoprotein Thioredoxin Reductase 1 (TrxR1) (AID 488773). Further: nearly all actives have a fitted effect of over 40% in size. Further: potency means the concentration at half of the fitted maximal effect. As to conditions: Potency: inhibition. The method in brief:
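Inhibition is scored from the loss of NADPH fluorescence between first and last reads of an 8-min kinetic run. Selenite (400 uM) was the substrate, added after 15 min compound preincubation at room temperature.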

Assay [5] addresses Flap endonuclease 1 (Homo sapiens) (UniProt P39748). Kind of assay: qHTS Validation Assay for the Inhibitors of Human Flap endonuclease 1 (FEN1) (AID 488816). Further: potency means the concentration at half of the fitted maximal effect. The method in brief: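 Enzyme reagent 10 nM; cpds pinned; 15 min RT preinc.; substrate 50 nM final; reads t=0 and 15 min; no-enzyme buffer wells as neg. control; normalized data, 4-parameter Hill fit.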
The target of assay [6] is M-phase phosphoprotein 8 (Homo sapiens) (UniProt Q99549). Kind of assay: qHTS Validation Assay for Inhibitors for MPP8 Chromodomain Interactions with Methylated Histone Tails (AID 488949). Further: nearly all actives have a fitted effect of over 55% in size. Further: potency means the concentration at half of the fitted maximal effect. The method in brief:
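50 nM MPP8 + 50 nM b-H3K9me3 peptide, PBS pH 7.4/0.01% Tween-20, 30 min RT; + cpd 30 min RT; + AlphaScreen donor/Ni-chelate acceptor beads 10 ug/mL final, 30 min dark; luminescence read.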

The target in assay [7] is Chromobox protein homolog 1 (Homo sapiens) (UniProt P83916). The assay is described as follows: qHTS Validation Assay for Inhibitors of HP1-beta Chromodomain Interactions with Methylated Histone Tails (AID 488953). Further: nearly all actives have a fitted effect of over 50% in size. Further: potency means the concentration at half of the fitted maximal effect. A digest of the protocol: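 AlphaScreen proximity signal from streptavidin donor and nickel chelate acceptor beads (final 10 ug/mL) after 30 min dark incubation. Compounds had 30 min at room temperature with preformed complex of 50 nM HP1-beta and 50 nM b-H3(1-18)K9me3 in PBS pH 7.4 with 0.01% Tween-20.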
Chain of Chromobox protein homolog 1 (Homo sapiens) (P83916 whole entry, looked up): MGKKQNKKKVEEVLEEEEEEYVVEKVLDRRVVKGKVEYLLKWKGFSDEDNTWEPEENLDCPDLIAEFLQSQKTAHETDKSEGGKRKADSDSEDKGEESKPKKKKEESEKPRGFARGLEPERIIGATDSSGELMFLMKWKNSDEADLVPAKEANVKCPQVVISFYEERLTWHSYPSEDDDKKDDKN

Assay [8] deals with Methanococcus maripaludis chaperonin (MmCpn) (UniProt Q6LX38). Kind of assay: High-Throughput Screening for Modulators of Cytosolic Chaperonin Activity: MmCpn Primary Screen (AID 488978).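 Further: 50 nM MmCpn enzyme hydrolysing 30 µM ATP at 37 °C; 0% is about no effect.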 A digest of the protocol: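 Steps: chaperonin 50 nM final; add compound, 5 min RT; start with ATP, 30 uM final; hold 10 min at 37C; add ADP Transcreener HTRF reagent, 5 min; read ex 320, em 590 and 665 nm.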

Assay [9] has as its target Transient receptor potential cation channel subfamily V member 1 (Homo sapiens) (UniProt Q8NER1). The assay is described as follows: HTS Assay for Compounds that Act as Enhancers of the Vanilloid Receptor 1 (AID 488979). Further: 0% is about no effect. The method in brief:
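TRPV1 cells loaded with Fluo-8 calcium dye; compound added and Ca2+ signal (ex 480/em 520 nm) followed 3 min, then capsaicin at EC20 added and read 2 more min to detect enhancement.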

The target of assay [10] is D(1A) dopamine receptor (Homo sapiens) (UniProt P21728). Kind of assay: HTS Assay for Allosteric Agonists of the Human D1 Dopamine Receptor: Primary Screen for Agonists (AID 488981). Further: potency means the concentration at half of the fitted maximal effect. On activation: 0% is about no effect. A digest of the protocol:
(§1)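 Tetracycline-induced HEK293 Trex D1 cells with forced coupling to calcium, loaded with no-wash calcium dye; kinetic fluorescence read 180 s after compound addition for agonism, then a further 180 s after an EC20 dopamine challenge for potentiation.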

For assay [11] the target is unchanged. The assay is described as follows: HTS Assay for Allosteric Agonists of the Human D1 Dopamine Receptor: Primary Screen for Potentiators (AID 488982). Further: 0% is about no effect. A digest of the protocol: as §1
For assay [12] the target is unchanged. Kind of assay: HTS Assay for Allosteric Agonists of the Human D1 Dopamine Receptor: Primary Screen for Antagonists (AID 488983).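 Further: calcium flux response to an EC80 dopamine challenge measured with no-wash dye; on the % scale 0 is the no-effect control and ±100 the full control effect; nearly all actives have a fitted effect of over 65% in size.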 A digest of the protocol: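 Calcium-flux read-out in inducible HEK293 T-REx cells expressing D1, dye-loaded 30–90 min at room temperature. Kinetic reads: 180 s after compound (agonist phase), then 180 s after an EC80 dopamine challenge.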

Assay [13] addresses Tyrosyl-DNA phosphodiesterase 1 (Homo sapiens) (UniProt Q9NUW8). The assay is described as follows: Confirmation Assay for Inhibitors of Tyrosyl-DNA Phosphodiesterase (TDP1) (AID 489007). Further: potency means the concentration at half of the fitted maximal effect; nearly all actives have a fitted effect of over 40% in size. The settings on record: recombinant human TDP1 enzymatic activity, dose-response. A digest of the protocol: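 AlphaScreen assay of tyrosine-FITC cleavage from a biotinylated DNA substrate (15 nM) by E. coli-expressed human Tdp1 (1 nM). Sequence: compound preincubation 15 min, reaction 5 min, bead detection 10 min, all at room temperature. No-enzyme wells give maximum signal.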

The target in assay [14] is ATPase family AAA domain-containing protein 5 (Homo sapiens) (UniProt Q96QE3). Kind of assay: Validation screen for small molecules that inhibit ELG1-dependent DNA repair in human embryonic kidney (HEK293T) cells expressing luciferase-tagged ELG1 (AID 493107). Further: nearly all actives have a fitted effect of over 70% in size. Further: potency means the concentration at half of the fitted maximal effect. A digest of the protocol:
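Luciferase read-out, ONE-Glo, 30 min at room temperature, follows 16 h co-exposure at 37 C of compound and the DNA-damaging agent 5-fluorouridine. Cells: HEK293T with ELG1-luciferase fusion, 2,000 per well, DMSO as vehicle.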

For assay [15], the target named is Thyrotropin-releasing hormone receptor (Homo sapiens) (UniProt P34981). The assay is described as follows: qHTS for Small Molecule Agonists and Allosteric Enhancers of Human TRH Receptor: Validation Screen for Agonists (AID 493127;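 active means calcium activation more than 3 SD above the typical response in the agonist read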;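 further: intracellular calcium rise by fluo-8 fluorescence before TRH EC20 addition; 0% is about no effect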). As to conditions: TRH receptor agonist cell assay; at 2 µM; stronger effect = higher value. The method in brief: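 Compound-evoked intracellular calcium release in fluo-8-loaded TRHR cells, read kinetically on FDSS (Ex 480/Em 530, 1 s/cycle) after 23 nL pintool transfer. Agonist phase preceded 10 nM TRH EC20 addition.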
Chain of Thyrotropin-releasing hormone receptor (Homo sapiens) (P34981 whole entry, looked up): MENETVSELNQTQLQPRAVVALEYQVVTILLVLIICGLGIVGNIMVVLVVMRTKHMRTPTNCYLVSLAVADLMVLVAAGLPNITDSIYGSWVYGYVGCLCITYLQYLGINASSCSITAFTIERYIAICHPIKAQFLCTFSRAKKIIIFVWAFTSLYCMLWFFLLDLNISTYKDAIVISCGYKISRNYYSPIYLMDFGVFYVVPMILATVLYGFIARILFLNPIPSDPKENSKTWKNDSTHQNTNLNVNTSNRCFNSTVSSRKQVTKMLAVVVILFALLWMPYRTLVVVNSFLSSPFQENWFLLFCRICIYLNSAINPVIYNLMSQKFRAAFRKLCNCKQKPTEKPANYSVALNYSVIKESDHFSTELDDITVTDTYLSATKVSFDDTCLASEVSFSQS

The nature of assay [16]: qHTS for Inhibitors of Cell Surface uPA Generation: Validation Assay (AID 493164).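 Further: RAW 264.7 macrophage cells exposed to compound for 18 h; 0% is about no effect.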 A digest of the protocol:
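ATP-Lite luminescence read-out: ATP remains high when uPA activity-dependent LF translocation into the cytoplasm is blocked. RAW 264.7 cells, 18 h compound exposure at 37 C; 7-point titration, 2.45 nM to 38.3 uM final.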

For assay [17], the target named is Thyrotropin receptor (Homo sapiens) (UniProt P16473). The assay is described as follows: qHTS Assay for Antagonists of the Thyroid Stimulating Hormone Receptor (AID 488980). Further: series mostly up to about 58 µM; 0% is about no effect. The method in brief:
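Readout is cAMP by HTRF competition between cellular cAMP and cAMP-d2 for a cryptate-labelled antibody. Antagonism was assessed in TSHR-transfected HEK293 cells stimulated with 4 nM TSH (EC80, final) in the presence of RO 20-1724.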

Assay [18] in a line: Nrf2 qHTS screen for inhibitors: Validation (AID 493153; active means well fitted inhibition curve with a large enough effect in the main read-out, with a control signal flat, not every such curve was filed as active). As to conditions: Potency: luciferase luminescence; viability change: measured here: cytotoxicity max response. A digest of the protocol:
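Concentration-response on A549 ARE_Fluc reporter cells exposed 18-24 h at 37 C, 5% CO2. Cytotoxicity read first by CellTiter-Fluor fluorescence (Ex 405/Em 525), then Nrf2 inhibition by BugLite luminescence after 15 min.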

Assay [19] is described as follows: Validation screen for small molecules that induce genotoxicity in human embryonic kidney (HEK293T) cells expressing luciferase-tagged ELG1 (AID 493106). Further: potency means the concentration at half of the fitted maximal effect. The method in brief: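 ELG1-luciferase reporter readout (ONE-Glo, 30 min, room temperature) after 16 hr compound treatment at 37 °C of HEK293T cells at 2,000 per well. Rising luminescence flags genotoxic stress.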

Data on eight molecules can be found in PubChem BioAssay (NCATS).

“And” between values parts separate entries of the source, which are not always exact repeats. Identical values can stand only once. Records with an inconclusive call do not appear. The source made the active and inactive calls. Unless noted, the call rests on the fitted dose curve; in most records, active means well fitted curve in the direction sought with a large enough effect; inconclusive means small, poorly fitted or top-dose-only effect, or another doubt; inactive means no such curve, though single readings can be large; an effect the other way counts as inactive or inconclusive.

Chain of ATPase family AAA domain-containing protein 5 (Homo sapiens) (Q96QE3 whole entry, looked up, the tested form may be a part): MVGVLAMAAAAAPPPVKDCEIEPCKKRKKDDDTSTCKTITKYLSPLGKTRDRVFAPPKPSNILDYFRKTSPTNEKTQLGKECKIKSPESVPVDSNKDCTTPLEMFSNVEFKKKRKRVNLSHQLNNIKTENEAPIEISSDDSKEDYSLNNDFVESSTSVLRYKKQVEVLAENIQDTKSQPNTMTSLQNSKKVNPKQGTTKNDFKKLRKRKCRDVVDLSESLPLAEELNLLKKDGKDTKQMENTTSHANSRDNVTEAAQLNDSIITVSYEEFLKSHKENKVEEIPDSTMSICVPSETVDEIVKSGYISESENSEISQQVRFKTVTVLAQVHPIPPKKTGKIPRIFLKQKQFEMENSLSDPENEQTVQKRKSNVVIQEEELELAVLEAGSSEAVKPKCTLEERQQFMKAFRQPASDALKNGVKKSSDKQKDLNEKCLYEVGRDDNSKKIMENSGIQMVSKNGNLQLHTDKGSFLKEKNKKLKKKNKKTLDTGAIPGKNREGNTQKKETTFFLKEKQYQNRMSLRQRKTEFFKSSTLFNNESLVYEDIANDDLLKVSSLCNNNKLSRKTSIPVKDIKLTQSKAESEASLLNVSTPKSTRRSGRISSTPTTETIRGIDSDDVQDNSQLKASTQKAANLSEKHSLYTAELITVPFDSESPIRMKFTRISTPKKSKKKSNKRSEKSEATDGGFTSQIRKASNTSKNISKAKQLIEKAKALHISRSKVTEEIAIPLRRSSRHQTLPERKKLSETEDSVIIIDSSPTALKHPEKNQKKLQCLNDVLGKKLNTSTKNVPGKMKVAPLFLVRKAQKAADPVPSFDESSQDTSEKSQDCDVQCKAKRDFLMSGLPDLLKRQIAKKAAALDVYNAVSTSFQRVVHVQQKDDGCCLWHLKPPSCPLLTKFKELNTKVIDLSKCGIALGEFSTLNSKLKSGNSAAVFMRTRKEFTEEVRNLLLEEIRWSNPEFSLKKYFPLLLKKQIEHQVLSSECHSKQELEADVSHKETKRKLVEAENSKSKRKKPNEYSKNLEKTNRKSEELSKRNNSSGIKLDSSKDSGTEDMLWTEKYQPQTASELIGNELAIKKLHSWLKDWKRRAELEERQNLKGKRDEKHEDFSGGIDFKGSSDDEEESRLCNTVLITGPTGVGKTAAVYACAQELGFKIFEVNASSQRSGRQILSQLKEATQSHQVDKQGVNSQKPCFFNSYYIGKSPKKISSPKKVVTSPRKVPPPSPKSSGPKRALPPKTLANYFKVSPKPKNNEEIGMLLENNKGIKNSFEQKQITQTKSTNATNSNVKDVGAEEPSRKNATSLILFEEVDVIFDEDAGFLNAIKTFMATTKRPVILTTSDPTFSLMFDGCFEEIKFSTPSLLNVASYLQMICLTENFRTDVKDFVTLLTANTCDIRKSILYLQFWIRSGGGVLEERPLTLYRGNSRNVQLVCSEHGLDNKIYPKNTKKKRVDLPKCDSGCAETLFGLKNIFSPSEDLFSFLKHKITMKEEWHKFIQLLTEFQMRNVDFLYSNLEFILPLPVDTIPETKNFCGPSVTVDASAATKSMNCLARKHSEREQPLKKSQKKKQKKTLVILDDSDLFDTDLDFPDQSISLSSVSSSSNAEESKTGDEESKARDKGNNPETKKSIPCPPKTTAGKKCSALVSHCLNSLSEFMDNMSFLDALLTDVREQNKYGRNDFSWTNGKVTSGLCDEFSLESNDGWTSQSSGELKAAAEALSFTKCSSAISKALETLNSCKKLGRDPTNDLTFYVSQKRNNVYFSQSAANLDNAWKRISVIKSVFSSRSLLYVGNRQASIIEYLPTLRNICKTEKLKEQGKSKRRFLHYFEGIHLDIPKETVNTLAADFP
Chain of M-phase phosphoprotein 8 (Homo sapiens) (Q99549 whole entry, looked up): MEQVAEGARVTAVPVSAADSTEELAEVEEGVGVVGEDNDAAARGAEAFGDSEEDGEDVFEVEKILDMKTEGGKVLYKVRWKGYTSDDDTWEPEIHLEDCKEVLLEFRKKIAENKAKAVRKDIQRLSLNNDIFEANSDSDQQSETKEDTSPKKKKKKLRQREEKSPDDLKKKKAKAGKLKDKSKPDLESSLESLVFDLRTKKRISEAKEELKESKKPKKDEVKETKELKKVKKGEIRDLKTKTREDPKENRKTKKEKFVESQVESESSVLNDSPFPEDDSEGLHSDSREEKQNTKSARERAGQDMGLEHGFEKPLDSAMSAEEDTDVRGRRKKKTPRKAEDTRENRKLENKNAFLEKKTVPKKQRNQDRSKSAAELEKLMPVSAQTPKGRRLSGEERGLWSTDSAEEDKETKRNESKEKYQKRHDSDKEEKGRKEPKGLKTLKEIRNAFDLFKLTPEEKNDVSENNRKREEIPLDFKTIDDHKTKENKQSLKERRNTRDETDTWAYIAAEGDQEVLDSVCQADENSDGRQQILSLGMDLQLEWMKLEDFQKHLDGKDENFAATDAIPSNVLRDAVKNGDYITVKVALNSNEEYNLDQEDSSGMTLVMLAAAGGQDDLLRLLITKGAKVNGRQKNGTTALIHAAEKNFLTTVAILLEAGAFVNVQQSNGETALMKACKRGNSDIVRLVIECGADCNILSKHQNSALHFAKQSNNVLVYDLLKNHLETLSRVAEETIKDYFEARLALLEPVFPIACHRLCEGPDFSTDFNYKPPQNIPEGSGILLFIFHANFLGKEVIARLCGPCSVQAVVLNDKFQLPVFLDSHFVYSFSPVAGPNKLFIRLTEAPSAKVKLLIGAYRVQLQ
Chain of Flap endonuclease 1 (Homo sapiens) (P39748 whole entry, looked up): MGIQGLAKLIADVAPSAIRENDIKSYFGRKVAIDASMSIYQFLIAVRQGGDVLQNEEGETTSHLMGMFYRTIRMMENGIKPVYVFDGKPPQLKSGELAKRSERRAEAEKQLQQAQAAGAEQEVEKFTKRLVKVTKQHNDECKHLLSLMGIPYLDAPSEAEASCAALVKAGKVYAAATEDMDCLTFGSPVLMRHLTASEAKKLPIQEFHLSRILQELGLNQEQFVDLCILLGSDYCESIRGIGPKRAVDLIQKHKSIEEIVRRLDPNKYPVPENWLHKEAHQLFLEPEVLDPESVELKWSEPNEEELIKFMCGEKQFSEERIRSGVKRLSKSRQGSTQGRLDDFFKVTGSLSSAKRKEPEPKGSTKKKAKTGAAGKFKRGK
Chain of Transient receptor potential cation channel subfamily V member 1 (Homo sapiens) (Q8NER1 whole entry, looked up): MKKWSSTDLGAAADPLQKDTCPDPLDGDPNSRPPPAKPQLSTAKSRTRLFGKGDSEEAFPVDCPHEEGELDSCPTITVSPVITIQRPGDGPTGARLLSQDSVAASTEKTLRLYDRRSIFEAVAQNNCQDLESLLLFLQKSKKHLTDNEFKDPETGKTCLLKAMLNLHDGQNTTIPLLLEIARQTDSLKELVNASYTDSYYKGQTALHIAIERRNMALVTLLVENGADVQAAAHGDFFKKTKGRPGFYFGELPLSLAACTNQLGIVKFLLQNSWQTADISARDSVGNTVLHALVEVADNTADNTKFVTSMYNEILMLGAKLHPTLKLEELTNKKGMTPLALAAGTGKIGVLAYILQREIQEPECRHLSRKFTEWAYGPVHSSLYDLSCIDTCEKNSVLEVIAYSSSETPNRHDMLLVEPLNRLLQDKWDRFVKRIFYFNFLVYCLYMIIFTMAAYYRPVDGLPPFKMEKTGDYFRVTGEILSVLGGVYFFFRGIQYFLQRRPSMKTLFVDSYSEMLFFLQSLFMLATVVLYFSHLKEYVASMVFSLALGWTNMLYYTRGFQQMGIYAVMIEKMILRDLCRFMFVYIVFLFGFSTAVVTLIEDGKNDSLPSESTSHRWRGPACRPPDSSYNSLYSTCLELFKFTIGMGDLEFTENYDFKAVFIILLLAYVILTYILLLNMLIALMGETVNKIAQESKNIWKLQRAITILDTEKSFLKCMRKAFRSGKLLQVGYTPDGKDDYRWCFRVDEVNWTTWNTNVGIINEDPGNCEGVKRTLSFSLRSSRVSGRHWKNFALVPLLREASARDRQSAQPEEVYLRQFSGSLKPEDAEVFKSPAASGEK
Chain of D(1A) dopamine receptor (Homo sapiens) (P21728 whole entry, looked up): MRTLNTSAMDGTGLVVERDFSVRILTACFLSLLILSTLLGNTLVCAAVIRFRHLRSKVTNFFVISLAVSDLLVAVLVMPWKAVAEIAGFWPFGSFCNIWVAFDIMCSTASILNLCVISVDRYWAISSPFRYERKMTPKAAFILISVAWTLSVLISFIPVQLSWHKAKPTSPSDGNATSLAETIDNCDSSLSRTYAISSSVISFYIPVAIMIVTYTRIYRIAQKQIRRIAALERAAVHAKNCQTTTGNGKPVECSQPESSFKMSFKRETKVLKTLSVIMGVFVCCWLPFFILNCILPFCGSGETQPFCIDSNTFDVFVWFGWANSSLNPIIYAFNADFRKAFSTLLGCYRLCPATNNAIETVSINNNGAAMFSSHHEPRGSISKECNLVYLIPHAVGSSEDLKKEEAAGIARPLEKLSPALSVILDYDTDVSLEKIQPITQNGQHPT

With `NC(Cc1cc(O)c(O)cc1O)C(=O)O` (centres undefined), the Potency result in assay [1], in assay [2], in assay [10], in assay [11], in assay [12] and in [14] was “inactive” throughout. Further, the call in assay [3], in assay [8], in assay [9] and in [16] was inactive. Also, the Potency in assay [4] was 10600 nM (active); in assay [5], 670 nM (active); in assay [6], 501 nM (active) and 474 nM (active); in assay [7], 316 nM (active); in assay [13], 4470 nM (active). Besides, in [15], the activation is 1.06% (inactive).

With `CCCN(CCC)[C@H]1CCc2c(F)ccc(O)c2C1`, the Potency in assay [1] and in assay [2] was 2940 nM (active) in each case. Moreover, the outcome in [3], in assay [8], in assay [9], in assay [17] and in assay [16] was inactive. Further, the Potency result in assay [4], in assay [5], in [6], in assay [10], in assay [11] and in assay [12] was “inactive” in each case. The Potency result in assay [14] and in assay [18] was “inactive” throughout. Further, the activation in assay [15] is -3.06% (inactive). Moreover, the viability change in [18] was -8.48%.

For the molecule `C[N+]1(C)CCN(c2ccccc2)CC1`, the Potency result in assay [1], in [2], in assay [4], in assay [5], in [6] and in assay [10] was “inactive” in each case. Moreover, the Potency result in assay [11], in [12], in [19], in assay [14] and in assay [18] was “inactive” each time. Further, the call in [3], in assay [8], in assay [9], in [17] and in assay [16] was inactive. The activation in assay [15] is 0.438% (inactive). In addition, the viability change in assay [18] was -2.09%.

With `CP(=O)(O)C1=CCNCC1`, the Potency result in assay [1], in assay [2], in assay [4], in assay [5], in assay [6] and in [7] was “inactive” each time. Also, the Potency result in assay [10], in assay [11], in assay [12], in [19] and in assay [14] was “inactive” throughout. The molecule was called inactive in assay [3], in [8], in assay [9], in [17] and in assay [16]. Further, the activation in [15] was 0.188% (inactive).

In the case of `NC(=O)COc1c(F)cc(SCCNS(=O)(=O)c2ccccc2)cc1F`, the Potency entry in assay [1], in assay [2], in assay [4], in assay [5], in [6] and in assay [10] was “inactive” each time. The Potency entry in assay [11], in assay [12] and in assay [14] was “inactive” in each case. For the same molecule, the molecule was classed as inactive in assay [3], in [8], in [9], in [17] and in [16]. Besides, the activation in assay [15] was 0% (inactive).

`CC1(C(=O)O)C2CCC(O2)C1(C)C(=O)O` (centres undefined): the Potency in assay [1] is 3290 nM (active); in assay [2] it was 5220 nM (active); in assay [19] it was 3660 nM (active); in [14] it was 7300 nM (active). Further, the molecule was called inactive in [3], in assay [8], in [9] and in assay [17]. Besides, the Potency entry in [4], in assay [5], in assay [6], in assay [10], in assay [11] and in [12] was “inactive” throughout. Besides, in [15], the activation was 0.438% (inactive).

As to `CNc1ccc2oc(C[C@H]3O[C@@]4(CC[C@H]3C)O[C@H]([C@H](C)C(=O)c3ccc[nH]3)[C@H](C)C[C@H]4C)nc2c1C(=O)O`, the Potency in assay [1] is 104 nM (active); in assay [2], 2330 nM (active); in assay [7], 6 nM (active); in assay [10] it was 398 nM (active); in assay [14] it was 13000 nM (active). For the same molecule, the call in [3], in assay [8] and in assay [16] was inactive. The Potency result in [4], in assay [5], in assay [6] and in assay [19] was “inactive” each time. The activation in assay [15] is 0.125% (inactive).

On to `NNC(N)=O`, for which the Potency result in assay [1], in [2], in assay [4], in [5], in [6] and in assay [7] was “inactive” throughout. In addition, the Potency result in assay [10], in [11], in assay [12], in [14] and in [18] was “inactive” each time. The molecule was classed as inactive in [3], in [8], in assay [9], in assay [17] and in [16]. In assay [15], the activation is 0.625% (inactive). Moreover, the viability change in assay [18] was -0.697%.
